Screening data from PubChem BioAssay.
AMA1 RON2 block – inhibitors of Plasmodium falciparum AMA1-RON2 interaction; AID 720542; Potency, µM (highest dose often 58.2 µM), for inactives: at the top dose activity change, negative = inhibition, most hits filed as inhibitors; 0.2% of 360,000 active; AlphaScreen AMA1-biotinylated RON2 peptide binding;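 also: potency is read from the fitted curve at half-maximal effect; 0% = vehicle wells and -100% = peptide control; nearly all actives have a fitted effect of over 45% in size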
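AMA1 (3D7) with his tag at 25 nM final met compounds first, then biotinylated RON2 peptide at 25 nM; detection used donor plus acceptor beads, 10 µg/mL apiece, read by AlphaScreen after 30 min at room temperature.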
Shiga toxin inh – blocks Shiga toxin action in Vero cells; Vero cells, Shiga toxin protein synthesis inhibition reporter; AID 2315; 9.2% of 290,000 active; inhibition, % at 38.7 µM; in the data active = inhibition mostly above about 28%, no sharp cut-off; inactive = mostly below about 43%; also: 0% is about no effect
AmpC detergent – inhibitors of E. coli AmpC beta-lactamase with detergent. 0.041% of 370,000 active. AmpC hydrolysis of nitrocefin, absorbance 480 nm, 0.01% Triton. Potency, µM (highest dose often 114 µM), inactives show top-dose activity change, negative = inhibition, most hits filed as inhibitors. P00811;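 also: potency is read from the fitted curve at half-maximal effect; 0% = no-compound wells and -100% = no-enzyme wells; nearly all actives have a fitted effect of over 25% in size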
Target sequence (P00811 whole entry, looked up): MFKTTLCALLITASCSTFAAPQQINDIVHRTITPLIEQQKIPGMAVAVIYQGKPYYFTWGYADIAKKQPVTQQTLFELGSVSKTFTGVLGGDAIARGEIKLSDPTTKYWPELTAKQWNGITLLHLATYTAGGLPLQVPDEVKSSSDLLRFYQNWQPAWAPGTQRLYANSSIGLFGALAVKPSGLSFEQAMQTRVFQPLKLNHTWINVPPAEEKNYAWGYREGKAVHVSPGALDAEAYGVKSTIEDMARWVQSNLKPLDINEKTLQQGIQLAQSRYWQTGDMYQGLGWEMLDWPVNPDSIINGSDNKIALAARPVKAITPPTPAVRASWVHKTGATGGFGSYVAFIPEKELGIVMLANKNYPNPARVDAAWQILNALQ
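20 mM phosphate pH 7.0 + 0.01% (detergent screen) or 0.0001% Triton X-100; 5.3 nM AmpC reagent; cpd preinc 15 min RT; nitrocefin (800 uM stock) to start; A480 q20 s × 4 min; Activity was normalised to no-enzyme and no-compound control wells.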
AmpC no deterg – blocks E. coli AmpC beta-lactamase in detergent-free assay. 0.52% of 330,000 active. Potency, µM (highest dose often 57.1 µM), for the others: at the top dose activity change, negative = inhibition, hits mostly inhibitors. P00811. AmpC nitrocefin hydrolysis, absorbance 480 nm, 0.0001% Triton;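 also: potency is read from the fitted curve at half-maximal effect; plate controls were no compound for no effect and no enzyme for full effect; nearly all actives have a fitted effect of over 20% in size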
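20 mM phosphate pH 7.0 + 0.01% (detergent screen) or 0.0001% Triton X-100; 5.3 nM AmpC reagent; cpd preinc 15 min RT; nitrocefin (800 uM stock) to start; A480 q20 s × 4 min; Activity was normalised to no-enzyme and no-compound control wells.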
SARS PLpro yeast – inhibitors of SARS-CoV papain-like protease in yeast; Potency, µM (doses to about 32.9 µM), without a hit: top-dose activity, positive = growth rescue, usual class: activators; 0.19% of 330,000 active; S. cerevisiae expressing SARS-CoV PLpro, growth rescue; calls by dose curve; also: potency is read from the fitted curve at half-maximal effect; 0% is about no effect; nearly all actives have a fitted effect of over 55% in size
CHX counter – counter-screen for Shiga toxin inhibitors: cycloheximide protein synthesis inhibition; cell reporter, cycloheximide protein synthesis inhibition counterscreen; max response, %; 12% of 300,000 active; in the data active = max response mostly above about 13%, no sharp cut-off; inactive = mostly below about 14%; also: read at 38.3 µM for the half of the compounds with a filed dose; 0% is about no effect
* = called active by the depositor; ? = inconclusive; . = not tested or not shown; [ ] = remark or other dose. Many of the other results were omitted from the sample, so hits are more common in it than they were. Unless noted, calls follow the shape of the dose curve; as a rule, active = well fitted curve in the direction sought with a large enough effect; inconclusive = small, poorly fitted or top-dose-only effect, or another doubt; inactive = no such curve, though single readings can be large; an effect the other way counts as inactive or inconclusive.

SMILES	AMA1 RON2 block	Shiga toxin inh	AmpC detergent	AmpC no deterg	SARS PLpro yeast	CHX counter
CC(=O)N(C)c1ccc(NC(=S)Nc2ccccc2)cc1	3%	12	?	-7%	4%	1
COC(=O)c1cccc(NS(=O)(=O)c2ccc(OC)c(OC)c2)c1C	14%	0	0%	-23%	-7%	0
CCCC(=O)Nc1ccc2oc(-c3ccncc3)nc2c1	-10%	68*	?	-7%	6%	20*
O=C(Cc1ccc(Cl)c(Cl)c1)N1CCOCC1	6%	35*	3%	-3%	5%	8
CCCn1c(N)c(Sc2ccc(C)cc2)c(=O)n(CCC)c1=O	-10%	-9	3%	-40%	-1%	-4
CCNC(=O)C(=O)NCC(c1cccs1)S(=O)(=O)c1ccc(C)cc1 (centres undefined)	8%	18	-6%	-9%	3%	-6
CCOC(=O)C1CCCN(C(=O)COc2ccccc2O)C1 (centres undefined)	-13%	7	0%	-9%	5%	-1
CCC(=O)Nc1ccc(NC(=O)c2ccco2)cc1	0%	57*	-11%	-17%	-14%	25*
CCOC(=O)NC(Nc1sc2c(c1C(=O)OC)CCN(C)C2)(C(F)(F)F)C(F)(F)F	1%	13	-9%	14%	-2%	1
C=CCSc1n[nH]c(-c2ccc(OCCCC)cc2)n1	10%	17*	-2%	-19%	-21%	41*
CN1CCN(C(=S)Nc2ccc(Cl)cc2Cl)CC1	7%	12	-1%	-11%	2%[6.58 µM]	16*
O=C(NCCc1ccccc1)c1ccc2c(c1)OCCO2	1%	-37	0%	-26%	-1%	-3
OCCNc1cnc2ccccc2n1	-2%	51*	7%	-13%	0%	19*
C=C1C(=O)OC2C=C(CO)CCC=C(CO)CC(OC(=O)C(C)C)C12 (centres undefined)	17%	.	.	.	.	.
COc1ccc(OCc2cc(C(=O)N3CCSCC3)no2)c(Cl)c1	0%	143*	-1%	21%	-6%	67*
O=C(c1ccccc1)c1ccc(C(=O)N2CCN(c3ccccc3Cl)CC2)cc1	-4%	.	2%	-14%	-3%	.
COc1ccc(OCC(=O)O/N=C(\N)c2ccc(OC)cc2)cc1	0%	25	5%	-26%	-2%	8
CN1CCSc2ccc(C(=O)NCc3ccccc3)cc21	-1%	25*	-14%	-38%	-1%	10*
O=C1c2ccccc2COc2ccc(O)cc21	?	64	-7%	-31%	-16%	10
Cc1ccc(Nc2nc(/N=C/NO)n[nH]2)cc1C	87%	65*	2%	-12%	-3%	27*
CCOC(=O)C1CCCN(c2c(NCCN3CCCCC3C)c(=O)c2=O)C1 (centres undefined)	-2%	-3	?	3.5µM*	2%	-4
Cc1ccc(-c2noc(-c3ccccc3Br)n2)cc1	39%	65*	?	-22%	-2%	35*
Cc1cc(C)n2ncc(/C(N)=N/OC(=O)Nc3ccccc3)c2n1	-16%	16	9%	-24%	0%	9.6*
O=C(CCn1nc(-c2ccc(Cl)cc2)ccc1=O)NCc1ccccn1	2%	-2	?	11%	-5%	-1
C[C@@H](C(=O)Nc1nc2ccccc2s1)N1C(=O)C2CC=CCC2C1=O (some centres undefined)	1%	22	-13%	-26%	0%	17
SMILES	AMA1 RON2 block	Shiga toxin inh	AmpC detergent	AmpC no deterg	SARS PLpro yeast	CHX counter
O=C(c1cc2ccccc2oc1=O)N1CCOCC1	5%	73*	?	-7%	0%	39*
COc1ccc(C2c3c(oc4c(C)cc(C)cc4c3=O)C(=O)N2Cc2cccnc2)cc1OC (centres undefined)	.	-33	0%	-24%	-9%	-5
COC(=O)c1c(NC(=O)Cc2ccc(OC)c(S(=O)(=O)N3CCOCC3)c2)sc(C)c1C	-3%	.	-14%	182%	0%	.
O=C(Nc1nc(-c2ccncc2)cs1)C1c2ccccc2Oc2ccccc21	-27%	-3	-4%	-6%	-16%	3
CC(C)C[C@@H]1NC(=O)[C@H](Cc2ccc(O)cc2)NC(=O)c2cc([N+](=O)[O-])cc(I)c2NCCC[C@@H](C(N)=O)NC1=O	-1%	-11	?	4µM*	13%	-4
COc1ccc(/C=C(/NC(=O)c2cccc([N+](=O)[O-])c2)C(=O)O)cc1OC	18%	-9	-10%	4%	0%	5
Cc1ccc(NC(=O)C(=O)Nc2ccccn2)cc1	0%	69*	-13%	-17%	-15%	38*
N/C(=N\OC(=O)c1ccc([N+](=O)[O-])cc1Cl)c1ccccn1	66%	32	-14%	-7%	-5%	14*
CCCCCn1nc(C)c(/C=N/NC(=O)c2ccoc2C)c1C	31%	68*	-1%	-5%	-12%	40*
CCC1=Nc2cc(C(=O)NCCc3ccccc3)ccc2Sc2ccc(Cl)cc21	.	.	9%	.	.	.
Cn1nc(NC(=O)C2CCC2C(=O)O)c2c(F)cccc21 (centres undefined)	-3%	-6	-1%	-10%	2%	-1
O=C(Nc1ccc(Cl)c(-c2nc3cc(Cl)ccc3o2)c1)c1cc([N+](=O)[O-])ccc1N1CCOCC1	.	.	-5%	.	.	.
O=C(CSc1nc(-c2ccccc2Cl)ns1)Nc1ccc2c(c1)OCO2	1%	23	0%	-16%	-22%	15*
COc1cc(/C=N/NC(=O)c2ccncc2)ccc1OC(=O)c1ccco1	21%	-12	-4%	-4%	-1%	12
COc1ccc(/C=N/NC(=O)c2ccn[nH]2)cc1COc1ccc(F)cc1	91%	33	?	-36%	-16%	21*
COc1ccc(C(=O)O/N=C(\N)c2ccc(Br)cc2)cc1	0%	82*	-1%	6%	-8%	62*
Cc1c(C)n(Cc2ccccc2)c2ccc(C(=O)NCc3ccc(OC(C)C)cc3)cc12	.	.	0%	.	.	.
Cc1ccc(C(=O)Nc2nn(C)c3cccc(F)c23)cc1	0%	29	5%	-5%	-1%	18*
O=C(COc1ccc2ccccc2c1Br)NCc1ccccn1	-12%	57*	-11%	-2%[2.29 µM]	-1%	23*
